Values joined by “and” are separate entries in the source; they are usually repeats but may differ in a detail not shown here. Equal values may be shown once. This is part of a sample that, as a whole, favours compounds with a hit. Of some 79,000 tested, about 15% had one in any assay. Some structures have more than one record in an assay (separate samples or runs), and their calls can disagree. Active and inactive are the calls of the source. Rule as the data show it: active = growth inhibition above about 70%; inactive = the rest.
Legend:
[1] = NCI Yeast Anticancer Drug Screen. Data for the rad52 strain (AID 147);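 also: 0% = growth of vehicle-treated control cultures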; conditions: S. cerevisiae rad52 mutant growth inhibition, stronger effect = higher value
Summary of the method: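 Read-out: growth inhibition versus vehicle-treated controls. Cells were a DNA repair-deficient yeast strain treated with compounds.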

[2] = NCI Yeast Anticancer Drug Screen. Data for the wt1 strain (AID 149);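 also: 0% = growth of vehicle-treated wt1 cultures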; conditions: S. cerevisiae wt1 strain (SPY 50644) growth inhibition, stronger effect = higher value
Summary of the method: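 Readout: yeast growth inhibition, normalised to vehicle controls, in the wt1 strain exposed to test compounds.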

[3] = NCI Yeast Anticancer Drug Screen. Data for the rad50EPP+ strain (AID 151);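 also: 0% = growth of vehicle-treated control cultures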; conditions: S. cerevisiae rad50 mutant strain, stronger effect = higher value
Summary of the method: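 Growth inhibition read against vehicle controls in rad50EPP+ yeast, a strain altered in DNA damage repair, after compound exposure.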

[4] = NCI Yeast Anticancer Drug Screen. Data for the mgt1 strain (AID 153); conditions: S. cerevisiae mgt1 mutant growth inhibition, stronger effect = higher value
Summary of the method: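 mgt1 yeast grown with test compound; read-out is growth inhibition versus vehicle-treated cultures.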

[5] = NCI Yeast Anticancer Drug Screen. Data for the rad50 strain (AID 155);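 also: 0% = growth of vehicle-only cultures of the same strain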; conditions: S. cerevisiae rad50 strain growth inhibition, stronger effect = higher value
Summary of the method: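 Compounds were tested on a yeast strain with an engineered DNA damage repair alteration; the reported value is growth inhibition normalised to vehicle treatment.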

[6] = NCI Yeast Anticancer Drug Screen. Data for the mec2-1 strain (AID 157); conditions: S. cerevisiae mec2-1 strain, stronger effect = higher value
Summary of the method: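 Yeast mec2-1 mutant treated with compound. Readout: growth inhibition vs vehicle controls.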

[7] = NCI Yeast Anticancer Drug Screen. Data for the rad14 strain (AID 159);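 also: 0% = growth of vehicle-treated control cultures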; conditions: S. cerevisiae rad14 strain growth inhibition, stronger effect = higher value
Summary of the method: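 Compound-treated yeast with a defined DNA-repair lesion; growth inhibition normalised to vehicle-treated cultures.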

[8] = NCI Yeast Anticancer Drug Screen. Data for the sgs1 mgt1 strain (AID 161);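 also: 0% = growth of cultures given vehicle only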; conditions: S. cerevisiae sgs1 mgt1 strain, stronger effect = higher value
Summary of the method: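 Mutant yeast exposed to compound; growth scored against vehicle-only wells.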

[9] = NCI Yeast Anticancer Drug Screen. Data for the CLN2oe strain (AID 163);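 also: 0% = growth of vehicle-only control cultures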; conditions: S. cerevisiae CLN2oe strain, stronger effect = higher value
Summary of the method: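 Read-out: yeast growth inhibition, expressed relative to vehicle-only controls. The strain bears an engineered cell-cycle alteration.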

[10] = NCI Yeast Anticancer Drug Screen. Data for the cln2 rad14 strain (AID 165);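 also: 0% = growth equal to vehicle treated cultures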; conditions: S. cerevisiae cln2 rad14 strain, stronger effect = higher value
Summary of the method: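 cln2 rad14 yeast strain; compound exposure; growth inhibition read vs vehicle controls.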

[11] = NCI Yeast Anticancer Drug Screen. Data for the bub3 strain (AID 167); conditions: S. cerevisiae bub3 mutant strain, stronger effect = higher value
Summary of the method: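 Growth of a checkpoint-deficient yeast mutant is measured after compound exposure. Values represent inhibition relative to vehicle.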

[12] = NCI Yeast Anticancer Drug Screen. Data for the wt2 strain (AID 169);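 also: 0% = growth of vehicle-treated yeast cultures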; conditions: S. cerevisiae wt2 strain growth inhibition, stronger effect = higher value
Summary of the method: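 Read-out: growth inhibition versus vehicle-treated control cultures after compound exposure of the yeast strain.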

[13] = NCI Yeast Anticancer Drug Screen. Data for the mlh1 strain (AID 171);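 also: 0% = growth of vehicle-treated control cultures of the same strain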; conditions: S. cerevisiae mlh1 strain growth inhibition, stronger effect = higher value
Summary of the method: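 Read-out: growth inhibition versus vehicle controls. Strain: engineered yeast with a defined DNA repair or cell cycle defect, compound-treated.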

[14] = NCI Yeast Anticancer Drug Screen. Data for the sgs1 strain (AID 173);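 also: 0% = growth of vehicle-only control cultures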; conditions: S. cerevisiae sgs1 mutant, stronger effect = higher value
Summary of the method: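 Read-out: yeast growth inhibition relative to vehicle controls, following compound exposure of a strain with a defined DNA repair/cell cycle alteration.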

[15] = NCI Yeast Anticancer Drug Screen. Data for the mlh1 rad18 strain (AID 175); conditions: S. cerevisiae mlh1 rad18 strain growth inhibition, stronger effect = higher value
Summary of the method: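 Yeast w/ defined DNA-repair lesions; compound exposure; growth vs vehicle controls → % inhibition.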

[16] = NCI Yeast Anticancer Drug Screen. Data for the rad18 strain (AID 177); conditions: S. cerevisiae rad18 mutant growth inhibition, stronger effect = higher value
Summary of the method: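 Readout: growth inhibition vs vehicle controls. Cells: genetically altered yeast strain, DNA repair defect.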

[17] = at 5.0 µM (retest, dose inferred, filed as 0.5)
[18] = at 50.0 µM (retest, dose inferred, filed as 5.0)

Measured: growth inhibition

CS(=O)(=O)OCCN(CCOS(C)(=O)=O)c1ccc(C=Nc2ccc(-c3csc(COc4ccccc4)n3)cc2)cc1
-64% (inactive) and 98% (active): [8]; [18]
inactive: [1]; at 1.2 µM 15% | [1]; at 3.7 µM 29% | [2]; at 1.2 µM -30% | [2]; at 3.7 µM -33% | [2]; at 11.0 µM -8% | [3]; at 1.2 µM -2% | [3]; at 3.7 µM -11% | [3]; at 11.0 µM 49% | [4]; at 1.2 µM -22% | [4]; at 3.7 µM -16% | [4]; at 11.0 µM 23% | [5]; at 1.2 µM -29% | [5]; at 3.7 µM -5% | [5]; [17] 44% and 40% | [5]; at 11.0 µM 63% | [6]; at 1.2 µM -46% | [6]; at 3.7 µM -18% | [6]; [17] 33% and 34% | [6]; at 11.0 µM 41% | [7]; at 1.2 µM -25% | [7]; at 3.7 µM 14% | [7]; at 11.0 µM 59% | [8]; [17] -12% and 26% | [9]; at 1.2 µM 1% | [9]; at 3.7 µM 4% | [9]; at 11.0 µM 45% | [10]; [17] -2% and 25% | [11]; at 1.2 µM -36% | [11]; at 3.7 µM -16% | [11]; [17] -4% and 19% | [11]; at 11.0 µM 47% | [12]; at 1.2 µM -4% | [12]; at 3.7 µM 11% | [12]; at 11.0 µM 54% | [13]; at 1.2 µM -24% | [13]; at 3.7 µM -17% | [13]; at 11.0 µM 42% | [14]; at 1.2 µM 11% | [14]; at 3.7 µM 14% | [14]; at 11.0 µM 64% | [16]; at 1.2 µM 15% | [16]; at 3.7 µM 61%
-73% (inactive) and 96% (active): [11]; [18]
81% (active) and 65% (inactive): [15]; [17]
active: [1]; at 11.0 µM 76% | [1]; at 33.0 µM 96% | [1]; at 100.0 µM 93% | [2]; at 33.0 µM 90% | [2]; at 100.0 µM 91% | [3]; at 33.0 µM 94% | [3]; at 100.0 µM 93% | [4]; at 33.0 µM 90% | [4]; at 100.0 µM 91% | [5]; at 33.0 µM 93% | [5]; [18] 95% and 96% | [5]; at 50.0 µM 97% | [5]; at 100.0 µM 91% | [6]; at 33.0 µM 93% | [6]; [18] 96% | [6]; at 50.0 µM 98.2% | [6]; at 100.0 µM 91% | [7]; at 33.0 µM 95% | [7]; at 100.0 µM 94% | [8]; at 50.0 µM 84.8% and 97.7% | [9]; at 33.0 µM 93% | [9]; at 100.0 µM 90% | [10]; at 50.0 µM 85.3% and 95.8% | [11]; at 33.0 µM 91% | [11]; at 50.0 µM 84.5% and 96.2% | [11]; at 100.0 µM 88% | [12]; at 33.0 µM 92% | [12]; at 100.0 µM 91% | [13]; at 33.0 µM 94% | [13]; at 100.0 µM 92% | [14]; at 33.0 µM 93% | [14]; at 100.0 µM 92% | [15]; [18] 95% and 97% | [15]; at 50.0 µM 97.2% | [16]; at 11.0 µM 84% | [16]; at 33.0 µM 95% | [16]; at 100.0 µM 91%
-80% (inactive) and 96% (active): [10]; [18]

From PubChem BioAssay (NCI)
